From PubChem BioAssay
Shown are actives, neighbours in structure and some others; about 2.4% of the full set was active somewhere.
ANO1 activ – activates or potentiates the mouse TMEM16A chloride channel; actives 0.3% (n = 340,000); HEK293 TMEM16A/YFP-H148Q/I152L, iodide quench fluorescence; stronger effect = lower value; Q8BHY3; B-score at 10 µM; AID 623877;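 active = fluorescence-ratio B-score plate-corrected deviation score at least 3 library SD below zero, with starting fluorescence score within 5 deviations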;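 note: channel opened by trigger with iodide after compound preincubation; score built on the fluorescence ratio of max minus min over baseline; more negative score means more quench and so TMEM16A activation or potentiation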
HTR2A ag – agonists of mouse serotonin 5-HT2A receptor (HTR2A). P35363. CHO-K1 mHTR2A beta-arrestin complementation, luminescence; percent of 30 µM serotonin response. activation, % at 7.6 µM. actives 0.66% (n = 360,000). AID 624169;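 active = activation above a run cutoff, the mean activation of all tested compounds plus 3 SD, cut at about 14% in these data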;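 note: 0% = plate median of compound wells and 100% = 30 µM serotonin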
TMEM16A inh – mouse TMEM16A channel inhibition, primary screen. Q8BHY3. HEK293 TMEM16A/YFP iodide influx fluorescence, ionomycin. normalized B-score (activity score, 25-100; higher = stronger inhibition) at 10 µM. actives 1.2% (n = 310,000). AID 588511;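 active = ratio plate-corrected score three or more library SD toward inhibition, starting fluorescence score within five deviations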;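 note: score derived from kinetic fluorescence span divided by baseline fluorescence per well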
TLR4 MyD88 comp – blocks binding of human TLR4 to MyD88; inhibition, % at 8.4 µM; actives 0.18% (n = 200,000); AID 861; HeLa CL3-4 TLR4/MyD88 BLA complementation, FRET ratio; in the data active = inhibition above about 25%;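 note: 0% = vehicle and 100% = reference inhibitor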
NOD2 RIPK2 PPI – blocks binding of human NOD2 to RIPK2; CHO BLA complementation NOD2-RIPK2, CCF4 ratio; inhibition, % at 4.98 µM; actives 0.38% (n = 360,000); in the data active = inhibition above about 21%;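 note: 0% = vehicle only and 100% = reference blocker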
TLR9-MyD88 inh – blocks human TLR9 binding to MyD88; Q9NR96+Q99836; CHO BLA complementation TLR9-MyD88, CCF4 FRET ratio; inhibition, % at 4.98 µM; actives 0.21% (n = 340,000); AID 504734;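 active = inhibition above the mean over all tested compounds plus 3 SD, cut at about 21% in these data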;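 note: 0% = DMSO only wells and 100% = clavulanate BLA inhibitor control wells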
* hit, by the source's call; i = inactive; / = not tested or not shown.

SMILES | ANO1 activ | HTR2A ag | TMEM16A inh | TLR4 MyD88 comp | NOD2 RIPK2 PPI | TLR9-MyD88 inh
CCc1ccc([C@@H]2CC=C(C(=O)O)[C@H](c3cccc(Cl)c3)N2S(=O)(=O)c2ccc(C)cc2)cc1 | i | 0 | 100* | / | 1 | 1
O=c1c2c3c(sc2nc2sc(C4CC4)nn12)CCCC3 | i | 3 | 25* | 11 | -2 | 1
c1ccc2[nH]c(CN3CCOCC3)nc2c1 | i | -2 | i | -5 | 3 | 10
CCOc1ccccc1C(=O)OCC(=O)Nc1cc(S(=O)(=O)N2CCOCC2)ccc1C | -42* | -4 | / | / | 2 | -14
O=C(Nc1cccc(Br)c1)c1ccc(CN2CCc3ccccc3C2)cc1 | i | 0 | 25* | / | -4 | 1
CO/N=C/c1ccc(N2CCN(C(=O)c3ccc(F)cc3)CC2)c([N+](=O)[O-])c1 | i | 2 | 100* | -19 | 0 | 4
O=C(c1ccc(N2CCN(C(=O)c3cccc(F)c3)CC2)cc1)c1cccc(F)c1 | i | -2 | i | / | -4 | 3
C[C@H]1CN([C@@H](C)CO)C(=O)CCCn2nncc2CO[C@@H]1CN(C)Cc1ccc(-c2ccccc2)cc1 | / | 5 | / | / | 8 | -2
Cc1c(CC(=O)O)c(=O)oc2c(C)c(OCc3nn[nH]n3)ccc12 | -4.9* | 0 | i | / | 5 | 3
COCCNc1nc(-c2ccccc2F)c2sc(-c3ccccc3)cc2n1 | / | -7 | / | / | -2 | /
Cc1ccc(C(=O)NCCN(C)C)c(C)c1 | i | -5 | i | -6 | -5 | -6
COc1ccccc1CCNC(C)CCc1ccc(O)cc1 (configuration not stated) | i | 6 | i | / | 3 | 2
CS(=O)(=O)c1ccc(C(=O)OCc2nnc(-c3ccc(Cl)cc3)o2)cc1[N+](=O)[O-] | i | -1 | 25* | 0 | 15 | 15
Cc1c(O)c(CN2CCCC2)cc2c3c(c(=O)oc12)CCC3 | i | -5 | i | 1 | -1 | -1
CO/N=C/c1ccc(N2CCN(C(=O)c3ccc(Cl)cc3Cl)CC2)c([N+](=O)[O-])c1 | i | 2 | 100* | 11 | -5 | -4
COc1cc(C(=S)N2CCOCC2)ccc1OC(=O)c1cccc(C)c1 | i | -6 | 25* | / | -10 | -6
CCCNC(=S)N1CCC(Cc2ccccc2)CC1 | i | -1 | i | / | -14 | 8
CCOc1ccc(S(=O)(=O)NCc2ccncc2)cc1 | i | 6 | 25* | 3 | -2 | 7
COc1cccc(NS(=O)(=O)c2cc3c4c(c2)CCC(=O)N4CCC3)c1 | i | 1 | i | / | -2 | -11
Nc1ccc2nc(CN3CCOCC3)[nH]c2c1 | -19* | -3 | i | 16 | -11 | -4
COc1ccc(C(=O)C2CCCN(C(=O)c3cccc(N(C)C)c3)C2)cc1OC (configuration not stated) | i | 8 | i | / | -4 | 9
COC(=O)CS(=O)(=O)c1nnc([C@H](Cc2ccccc2)NC(=O)OC(C)(C)C)o1 | i | -5 | i | 8 | 46* | -2
CC(C)Cn1c(N)c(C(=O)COC(=O)CCNS(=O)(=O)c2ccccc2)c(=O)n(C)c1=O | i | -3 | 25* | / | 3 | 0
Cc1cccc(OCCn2c(=S)[nH]c3ccccc32)c1 | i | -5 | i | -2 | -6 | 4
C[C@H]1C[C@@H]2[C@H]([C@@H](O)C[C@@]3(C)[C@H]2CC[C@]3(O)C(=O)CO)[C@@]2(C)C=CC(=O)C=C12 | i | 18* | i | 1 | -4 | -5
SMILES | ANO1 activ | HTR2A ag | TMEM16A inh | TLR4 MyD88 comp | NOD2 RIPK2 PPI | TLR9-MyD88 inh
CN(c1ccc(C(=O)Nc2cccc([N+](=O)[O-])c2)cc1)S(C)(=O)=O | i | -2 | i | 1 | 6 | 4
N#CC1=C(N)Oc2n[nH]c(-c3cccs3)c2C1c1ccco1 (configuration not stated) | i | 2 | i | -14 | 4 | 7
NS(=O)(=O)c1ccc(NC(=O)CN2CCCN(S(=O)(=O)c3ccc(F)cc3)CC2)cc1 | -7.8* | 4 | i | -3 | -9 | -4
COc1ccccc1C(=O)Nc1nc(-c2ccc(S(=O)(=O)N3CCOCC3)cc2)cs1 | i | 7 | 100* | -10 | 4 | 4
O=c1c(C(c2ccccc2)c2c(O)sc3ccccc3c2=O)c(O)sc2ccccc12 | i | 2 | 100* | -5 | -3 | -8
Cc1cccc(N2CN(S(=O)(=O)c3cccc([N+](=O)[O-])c3)c3nc4ccccc4nc32)c1 | i | 5 | / | / | -7 | 3
CCn1c(SCC(=O)N/N=C/c2c[nH]c3ccccc23)nnc1-c1ccc(C(C)(C)C)cc1 | i | 1 | 25* | 12 | -15 | -5
N#C/C(=N/O)c1nc(-c2ccc(F)cc2)cs1 | i | 1 | 100* | -11 | 2 | 13
O=c1[nH]ncc2c3ccccc3n(Cc3cccc(Cl)c3)c12 | i | -2 | i | 16 | 0 | -15
Cc1ccc(-c2nnn(CC(=O)NC3CCCc4ccccc43)n2)cc1 (configuration not stated) | i | 8 | i | -5 | 13 | 13
OC(CNCCNc1ncccc1C(F)(F)F)COc1ccc(F)cc1 (configuration not stated) | i | -5 | i | / | -9 | -10
CCOC(=O)n1c(=O)oc2cc(S(=O)(=O)N3CCCCC3)ccc21 | i | 1 | i | -12 | -4 | 2
CC(C)(C)OC(=O)NCCCC[C@H](NC(=O)c1[nH]cnc1C(=O)Nc1ccc(CNC(=O)OC(C)(C)C)cc1)C(=O)OC(C)(C)C | / | / | i | / | / | /
COc1ccc(CCCc2nnc(SCC(=O)N/N=C\c3ccc(O)c(OC)c3)o2)cc1C | i | -9 | i | -7 | -6 | 2
COc1ccc(Nc2nc3ccccc3nc2NS(=O)(=O)c2cccs2)cc1 | i | 7 | i | -9 | 3 | -6
Cc1ccc(CSc2ccc(-c3ccc4c(c3)OCO4)nn2)cc1 | i | 5 | i | -3 | 1 | 1
CN1C(=O)Cc2cc(S(=O)(=O)N3CCN(c4ccc(Cl)cc4)CC3)ccc21 | i | 15* | i | / | 5 | 1
Cc1ccc(NC(=O)c2c(Cl)nc3ccccn23)cc1 | -6.1* | 4 | i | 7 | -11 | 3
COc1ccccc1-c1cc(C(=O)N/N=C/c2sccc2C)c2ccccc2n1 | i | -2 | i | 1 | -9 | 3
COc1ccccc1-c1ccc(SCc2ccccc2F)nn1 | i | 4 | 25* | 6 | 7 | 8
